Source: the supplement of paper PMC12645437, “Orthogonal IMiD-Degron Pairs Induce Selective Protein Degradation in Cells” (ACS Chemical Biology, 2025)
In all, about 8,300 sequences were measured (“log2 fold change of degron read counts, EGFP-low vs EGFP+ sorted cells (limma voom), compound-induced degradation”: median about -1.1, highest 2% from about 3.2 on). This excerpt belongs to a sample that is enriched for the highest values.

T1: CRBN, Q96SW2
T1 chain: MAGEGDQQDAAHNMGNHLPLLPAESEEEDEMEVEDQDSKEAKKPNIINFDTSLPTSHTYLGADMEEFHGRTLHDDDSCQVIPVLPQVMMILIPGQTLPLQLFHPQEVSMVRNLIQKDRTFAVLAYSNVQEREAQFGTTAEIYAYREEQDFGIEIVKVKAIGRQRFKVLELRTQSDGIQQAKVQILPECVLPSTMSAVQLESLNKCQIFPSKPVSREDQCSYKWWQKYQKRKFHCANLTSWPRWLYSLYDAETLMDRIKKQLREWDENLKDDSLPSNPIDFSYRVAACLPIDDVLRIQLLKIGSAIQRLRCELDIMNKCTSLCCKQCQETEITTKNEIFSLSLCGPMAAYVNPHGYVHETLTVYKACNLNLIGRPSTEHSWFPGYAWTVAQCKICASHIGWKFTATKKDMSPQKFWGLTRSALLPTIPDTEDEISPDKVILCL


Biological target: T1, CRBN, Q96SW2
Assay: log2 fold change of degron read counts, EGFP-low vs EGFP+ sorted cells (limma voom), compound-induced degradation; higher = more compound-induced degradation of the degron-EGFP fusion; degrons are variants of IKZF1/3 zinc finger 2; compound dose not given here
Conditions: Jurkat, 18 h
[1] = compound: compound 19 (5-tert-butyl-thalidomide)
[2] = compound: compound 22 (5-morpholino-thalidomide)
[3] = compound: compound 33 (diphenyl IMiD analogue)
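Further: pooled lentiviral library of zinc finger degron-EGFP fusions in mCherry-positive Jurkat cells, FACS-sorted after compound exposure, with degron abundance counted by next-generation sequencing.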

Sequence	log2 fold change of degron read counts [1]	log2 fold change of degron read counts [2]	log2 fold change of degron read counts [3]	log2 fold change of degron read counts (compound: thalidomide)
FVCEICGATFTQKGNLLRHIKL [46F_47V_49E_50I_52G_53A_54T_55F_67L_, Q9UKT9]	0.63	1.64	1.82	2.54
FGCEICGATFTQKGNLLRHIKL [46F_47G_49E_50I_52G_53A_54T_55F_67L_, Q9UKT9]	3.22	2.59	1.76	1.11
FWCEICGATFTQKGNLLRHIKL [46F_47W_49E_50I_52G_53A_54T_55F_67L_, Q9UKT9]	3.05	3.73	1.97	0.793
FFCEICGHIFTQKGNLLRHIKL [46F_47F_49E_50I_52G_53H_54I_55F_67L_, Q9UKT9]	-0.448	-0.503	-0.957	-1.04
LSCEICGFSCTQKGNLLRHIKL [46L_47S_49E_50I_52G_53F_54S_55C_67L_, Q9UKT9]	2.75	2.53	1.7	1.8
LNCEICGFSCTQKGNLLRHIKL [46L_47N_49E_50I_52G_53F_54S_55C_67L_, Q9UKT9]	1.58	-0.0234	-0.0305	0.742
LHCEICGFSCTQKGNLLRHIKL [46L_47H_49E_50I_52G_53F_54S_55C_67L_, Q9UKT9]	3.19	3.16	2.27	2.44
LVCEICGFSCTQKGNLLRHIKL [46L_47V_49E_50I_52G_53F_54S_55C_67L_, Q9UKT9]	2.39	3.11	2.52	3.33
LRCEICGFSCTQKGNLLRHIKL [46L_47R_49E_50I_52G_53F_54S_55C_67L_, Q9UKT9]	2.23	1.56	2.62	2.99
LGCEICGFSCTQKGNLLRHIKL [46L_47G_49E_50I_52G_53F_54S_55C_67L_, Q9UKT9]	1.24	0.532	-0.284	-0.251
LLCEICGFSCTQKGNLLRHIKL [46L_47L_49E_50I_52G_53F_54S_55C_67L_, Q9UKT9]	1.68	-0.0296	1.49	2.43
LACEICGFSCTQKGNLLRHIKL [46L_47A_49E_50I_52G_53F_54S_55C_67L_, Q9UKT9]	3.41	2.96	0.73	1.55
LWCEICGFSCTQKGNLLRHIKL [46L_47W_49E_50I_52G_53F_54S_55C_67L_, Q9UKT9]	3.66	3.79	3.08	1.89
LQCEICGFSCTQKGNLLRHIKL [46L_47Q_49E_50I_52G_53F_54S_55C_67L_, Q9UKT9]	2.41	1.96	1.77	3.58
LECEICGFSCTQKGNLLRHIKL [46L_47E_49E_50I_52G_53F_54S_55C_67L_, Q9UKT9]	0.457	-1.92	1.25	2.46
LDCEICGFSCTQKGNLLRHIKL [46L_47D_49E_50I_52G_53F_54S_55C_67L_, Q9UKT9]	0.356	-1.04	-1.04	-0.00753
FLCDICGACFTQKGNLLRHIKL [46F_47L_49D_50I_52G_53A_54C_55F_67L_, Q9UKT9]	-0.48	-1.68	0.21	-0.568

Sequence	log2 fold change of degron read counts [1]	log2 fold change of degron read counts [2]	log2 fold change of degron read counts [3]	log2 fold change of degron read counts (compound: thalidomide)
FTCNQCGRMFTQKGNLLRHIKL [46F_47T_49N_50Q_52G_53R_54M_55F_67L_, Q9UKT9]	-2.42	-2.23	-3.36	-2.15
FKCPVCGANFTQKGNLLRHIKL [46F_47K_49P_50V_52G_53A_54N_55F_67L_, Q9UKT9]	-1.23	-1.7	-1.75	-0.842
FFCNVCGASFTQKGNLLRHIKL [46F_47F_49N_50V_52G_53A_54S_55F_67L_, Q9UKT9]	0.714	1.8	0.537	-0.573
FWCNVCGATFTQKGNLLRHIKL [46F_47W_49N_50V_52G_53A_54T_55F_67L_, Q9UKT9]	-0.873	1.95	0.03	-1.73
FVCEICGHWFTQKGNLLRHIKL [46F_47V_49E_50I_52G_53H_54W_55F_67L_, Q9UKT9]	-4.05	-5.4	-3.27	-3.37
FCCNVCGAIFTQKGNLLRHIKL [46F_47C_49N_50V_52G_53A_54I_55F_67L_, Q9UKT9]	-0.872	-0.605	1.29	-0.21
FRCDVCGAKFTQKGNLLRHIKL [46F_47R_49D_50V_52G_53A_54K_55F_67L_, Q9UKT9]	-1.66	-1.94	-0.967	-0.732
FFCEICGHQFTQKGNLLRHIKL [46F_47F_49E_50I_52G_53H_54Q_55F_67L_, Q9UKT9]	-2.47	-1.41	-2.03	-3.11
FCCPVCGAYFTQKGNLLRHIKL [46F_47C_49P_50V_52G_53A_54Y_55F_67L_, Q9UKT9]	0.773	0.428	1.38	0.899
LMCEICGFSCTQKGNLLRHIKL [46L_47M_49E_50I_52G_53F_54S_55C_67L_, Q9UKT9]	1.25	2.14	2.59	2.36
LCCEICGFSCTQKGNLLRHIKL [46L_47C_49E_50I_52G_53F_54S_55C_67L_, Q9UKT9]	2.55	2.37	1.93	2.56
LYCEICGFSCTQKGNLLRHIKL [46L_47Y_49E_50I_52G_53F_54S_55C_67L_, Q9UKT9]	3.63	3.7	3.1	2.45
LTCEICGFSCTQKGNLLRHIKL [46L_47T_49E_50I_52G_53F_54S_55C_67L_, Q9UKT9]	2.45	3.22	2.39	3.2
LKCEICGFSCTQKGNLLRHIKL [46L_47K_49E_50I_52G_53F_54S_55C_67L_, Q9UKT9]	1.07	-1.26	-1.41	0.762
LICEICGFSCTQKGNLLRHIKL [46L_47I_49E_50I_52G_53F_54S_55C_67L_, Q9UKT9]	1.33	3.02	2.39	3.24
LFCEICGFSCTQKGNLLRHIKL [46L_47F_49E_50I_52G_53F_54S_55C_67L_, Q9UKT9]	3.66	3.51	2.53	2.79
